CHX counter – Cycloheximide Counterscreen for Small Molecule Inhibitors of Shiga Toxin. cell reporter, cycloheximide protein synthesis inhibition counterscreen. max response, %. hit rate 12% among 300,000. AID 2314, 2010; in the data active = max response mostly above about 13%, no sharp cut-off; inactive = mostly below about 14%; note: read at 38.3 µM for the half of the compounds with a filed dose
Shiga toxin inh – A qHTS for Small Molecule Inhibitors of Shiga Toxin; Vero cells, Shiga toxin protein synthesis inhibition reporter; AID 2315, 2010; hit rate 9.2% among 290,000; inhibition, % at 38.7 µM; in the data active = inhibition mostly above about 28%, no sharp cut-off; inactive = mostly below about 43%
Pf growth 96h – Primary qHTS for delayed death inhibitors of the malarial parasite plastid, 96 hour incubation; P. falciparum luciferase reporter growth, 96 h; Potency, µM (doses to about 28.7 µM), hits mostly inhibitors; hit rate 6.9% among 320,000; AID 504834, 2011
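Delayed-death screen, second-generation endpoint: infected erythrocytes, 2% hematocrit, 0.05% parasitemia final; 96 hours at 37 C, 5% CO2; luciferase detection reagent; luminescence decrease equals reduced growth.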
Sm TGR block – qHTS Assay for the Inhibitors of Schistosoma Mansoni Peroxiredoxins; Potency, µM (highest dose often 114 µM), usual class: inhibitors; Schistosoma mansoni thioredoxin glutathione reductase (TGR), Q962Y6; hit rate 3% among 360,000; purified TGR, DTNB reduction, TNB absorbance 405 nm; note: nearly all actives have a fitted effect of over 60% in size
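TGR 20 nM + NADPH 100 uM (dispensed conc.), cpd preinc 15 min RT; start with NADPH (500 uM addition) then DTNB (15 mM addition). Kinetic TNB absorbance, 405 nm filter. Four-parameter Hill fit across titration.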
Pf growth 48h – Primary qHTS for delayed death inhibitors of the malarial parasite plastid, 48 hour incubation | hit rate 5.9% among 310,000 | P. falciparum luciferase growth in erythrocytes, 48 h | Potency, µM (top dose mostly 28.7 µM), hits mostly inhibitors
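Growth was read as firefly luciferase luminescence after a 48 h, 37 C, 5% CO2 exposure of compounds to reporter-bearing P. falciparum cultures (0.1% parasitemia, 2% hematocrit final) in Albumax-supplemented RPMI 1640.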
NS1 function inh – qHTS Assay for Inhibitors of Influenza NS1 Protein Function; Potency, µM (top dose mostly 46.1 µM); hit rate 0.4% among 270,000; AID 2326, 2010; calls by dose curve; note: actives are rising curves; nearly all actives have a fitted effect of over 50% in size
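S. cerevisiae expressing influenza A NS1, grown in glucose, washed, then diluted 1:100 into pH 6.0 -URA galactose medium with 23 nl compound. Growth recovery read as OD600; NS1-free strain serves as control.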
Hits are given with their value; – = inactive; ? = inconclusive; · = no result shown. Compounds with a hit are over-represented: about 21% of the library has one in this group of screens. Unless noted, calls come from the whole dose curve; as a rule, active = well fitted curve in the direction sought with a large enough effect; inconclusive = small, poorly fitted or top-dose-only effect, or another doubt; inactive = no such curve, though single readings can be large; an effect the other way counts as inactive or inconclusive.

SMILES	CHX counter	Shiga toxin inh	Pf growth 96h	Sm TGR block	Pf growth 48h	NS1 function inh
Cc1cc(C)c2nc(-c3cccc(Cl)c3)c(C)c(C(=O)N3CCOCC3)c2c1	–	–	?	–	11.7µM	–
CCN(CC)CCNC(=O)CS(=O)Cc1nc(-c2ccccc2Cl)oc1C (stereo not drawn)	–	–	10.4µM	?	–	–
Cc1cc[n+](Cc2ccccc2)cc1	·	·	9.28µM	–	3.7µM	·
CSCCC(NS(=O)(=O)c1ccc2c(c1)oc(=O)n2C)C(=O)NC1CCN(Cc2ccccc2)CC1 (stereo not drawn)	–	–	1.9µM	?	–	·
Cc1ccc(NC(=O)CCCN2C(=O)COc3ccc(C)cc32)c(C)c1	·	·	·	–	·	·
Nc1ncnc2c1ncn2CCc1ccccc1	29	44	?	–	–	–
CC1CCCCC1NC(=O)CSc1nnc(CC(=O)Nc2ccccc2F)n1C (stereo not drawn)	–	–	–	–	–	–
Cc1ccccc1OCCn1cnc2c(N)ncnc21	11	–	–	–	–	–
CCCc1sc(N/N=C/c2ccccn2)nc1-c1ccc(Br)cc1	–	–	–	–	1.7µM	–
CC(=O)OCCN1C(=O)c2c(C)nc3ccc(S(=O)(=O)N4CCOCC4)cc3c2C1=O	–	–	·	·	·	·
O=C(NCC(c1cccnc1)N1CCN(c2ccc(F)cc2)CC1)c1cccc(Cl)c1 (stereo not drawn)	–	–	–	–	12µM	–
CCOC(=O)c1c(C)[nH]c(C)c1S(=O)(=O)NCC(=O)Nc1ccc(C)c(N(C)C)c1	·	·	·	–	·	·
Cn1c(=O)oc2cc(S(=O)(=O)NCCC(=O)Nc3ccc4c(c3)OCCO4)ccc21	19.7	–	·	–	–	–
COc1ccc(S(=O)(=O)CC(=O)c2cc3cc(Br)ccc3oc2=O)cc1	–	–	–	–	–	–
C=CCC1NS(=O)(=O)OCC1NC(=O)OCC(Cl)(Cl)Cl (stereo not drawn)	–	–	–	–	–	–
COc1ccc(/C=C/C(=O)NNc2cc(=O)n(C)c(=O)n2C)cc1OC	–	–	–	–	–	–
COc1ccccc1NC(=O)C1=C(C)Nc2nc3ccccc3n2C1c1cccc(Br)c1 (stereo not drawn)	·	·	·	–	·	·
C[C@]12C(=O)N(c3cccc(Cl)c3)C(=O)N1[C@H]1c3ccccc3OC[C@@H]1[C@H]2c1ccccc1	–	–	10µM	–	–	–
Cc1cccc(N2C(=O)N3[C@@H]4c5ccccc5OC[C@@H]4[C@@H](c4ccccc4)[C@@]3(C)C2=O)c1	–	–	?	–	?	?
Cc1ccc(S(=O)(=O)CCC(=O)c2ccc(F)cc2)cc1	–	–	–	–	–	–
COc1cc(/C=C/c2nc3ccccc3c(=O)[nH]2)cc(OC)c1OC	28	–	–	–	–	–
CCCN(CCC)CCCNc1ccc(C(=O)Nc2cccc(OC)c2)cc1[N+](=O)[O-]	–	–	–	–	1.5µM	·
Cc1ccc(-c2nsc(NC(=O)c3oc4cc(C)c(Cl)cc4c3C)n2)cc1	·	·	·	–	·	·
COC(=O)c1c(C)oc2c1cc(NS(=O)(=O)c1c(C)cc(C)cc1C)c1ccccc12	·	·	·	–	·	·
COc1cc(C(=O)NCC(c2cccnc2)N2CCN(c3ccccc3)CC2)cc(OC)c1OC (stereo not drawn)	–	–	?	–	13µM	–
SMILES	CHX counter	Shiga toxin inh	Pf growth 96h	Sm TGR block	Pf growth 48h	NS1 function inh
CCOc1ccc(NC(=O)Cn2cc(C(=O)C3CC3)c3ccccc32)cc1	–	–	5.9µM	–	–	–
COc1ccc(C2=NO[C@@H]3[C@@H]4C[C@@H]([C@H]5C(=O)N(C)C(=O)[C@@H]45)[C@H]23)cc1	–	–	–	–	–	–
Cc1c(C(=O)COC(C)(C)C)[nH]c2ccccc12	20	–	–	?	–	–
CC(C)(C)S(=O)(=O)c1cnc(-c2ccc(Cl)cc2)nc1N	22.2	46.8	–	–	–	–
O=C(COC(=O)C(c1ccccc1)c1ccccc1)NCc1ccco1	–	–	–	40µM	–	·
Cc1ccccc1NC(=O)Cc1ccccc1	–	–	?	–	–	–
Cc1cccc(NC(=O)c2nc[nH]c2C(=O)NCCCCCNC(=O)OC(C)(C)C)c1	·	·	?	–	2.6µM	·
COc1cccc(C(=O)c2cn(CC(=O)NCc3ccccc3)c3nc(C)ccc3c2=O)c1	·	·	·	–	·	·
COc1ccc(Nc2nc(CC(C)=O)ns2)cc1	27	68	2.6µM	–	–	–
CNCC(O)c1ccc(OC(=O)C(C)(C)C)c(OC(=O)C(C)(C)C)c1 (stereo not drawn)	·	·	?	–	?	·
CCC1C=CC=CC[C@H](C)[C@@H](O)[C@](C)(O)C(=O)[C@@H](C)[C@H](O)[C@@H](C)C(=O)[C@H](C)[C@@H](O)[C@H](C)C=CC(=O)OC2[C@@H](C)C(CC1)OC1(CC[C@@H](C)C(C[C@H](C)O)O1)[C@@H]2C (stereo partly drawn)	·	·	0.12µM	–	0.13µM	·
O=C1CCC/C(=N\NC(=O)c2ccc(COc3cccc4cccnc34)cc2)C1	–	–	–	–	–	–
Nc1nc(-c2ccc(-c3ccccc3)cc2)cs1	62	151	–	–	–	–
COc1cccc(NC(=O)c2ccc(NCCCN3CCC(C)CC3)c([N+](=O)[O-])c2)c1	–	–	?	–	2.1µM	·
COc1cc(C(=O)NCC(c2cccnc2)N2CCc3ccccc32)cc(OC)c1OC (stereo not drawn)	·	·	·	–	·	·
COc1cc(NC(=O)c2ccc([N+](=O)[O-])o2)ccc1NC(=O)c1ccco1	–	–	?	–	–	–
COc1ccc(CNC(=O)CCNS(=O)(=O)c2ccc3c(c2)oc(=O)n3C)cc1	–	–	11.7µM	–	–	–
CCC(C)N(CC(=O)Nc1cccc(C)c1C)C(=O)CCl (stereo not drawn)	–	–	3.7µM	20µM	?	·
C[C@]12C(=O)N(c3ccc(Cl)cc3)C(=O)N1[C@H]1c3ccccc3OC[C@@H]1[C@H]2c1ccccc1	–	–	?	–	?	–
CCOC(=O)C(Cc1ccccc1)C(=O)NCc1cccnc1 (stereo not drawn)	–	–	–	–	–	–
CCOc1ccc(OCCn2c(S(=O)(=O)O)nc3c(N)ncnc32)cc1	–	–	–	–	–	–
O=C(Cc1ccccc1)Nc1ccc(-c2nnc(-c3ccco3)o2)cc1	17	–	–	–	–	–
COc1cc2c(cc1OC)C1O[C@](CCCCN3C(=O)c4ccccc4C3=O)(C2)Oc2cc(C)n(Cc3ccccc3)c(=O)c21	–	–	2.4µM	?	?	–
Cc1cc(Cc2cc(C)c(N)cc2C)c(C)cc1N	–	–	–	·	?	–
CCOc1ccc(CNC(=O)Cn2c(=O)c3cccn3c3cccnc32)cc1	·	·	·	–	·	·
CC1=C(/C=C/C(C)=C\C=C\C(C)=C\C=C\C=C(C)\C=C\C=C(C)\C=C\C2=C(C)C[C@@H](O)CC2(C)C)C(C)(C)C[C@H](O)C1	·	·	7.6µM	·	15µM	·
CC(c1ncncc1F)[C@](O)(Cn1cncn1)c1ccc(F)cc1F (stereo partly drawn)	·	·	?	·	–	·
CCOC(=O)c1c(NC(=O)c2c(N)n(CCCOC)c3nc4ccccc4nc23)sc2c1CCCC2	–	–	?	–	?	–
